High-throughput results from PubChem BioAssay.
PKA inh: inhibitors of human protein kinase A; P17612; PKA Kemptide phosphorylation, Kinase-Glo ATP luminescence; inhibition, % at 6 µM; 65,000 tested, 0.1% active;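 active means inhibition above the screen-wide mean inhibition plus 3 SD, cut at about 21% in these data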
D1 mod: allosterically modulates the human D1 dopamine receptor; AID 641; HEK293 D1, CRE-luciferase, dopamine EC30 potentiation; actives deviate in either direction; B-score at 10 µM; 58,000 tested, 5.9% active; P21728;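 active means luminescence count or its row- and column-corrected plate score outside the 99.7% band of the plate's sample wells, on either side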
hDAT+cocaine: modulates human dopamine transporter uptake under cocaine; 110,000 tested, 1.3% active; B-score at 10 µM; Q01959; LLC-PK1 hDAT cells, [14C]-dopamine uptake with cocaine IC80; actives deviate in either direction;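 active means Z score or B-score, a plate-position-corrected score, falls beyond the plate's 99.7% confidence bounds, in either direction; inactive means both scores lie inside the 99.7% bounds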
Target sequence (Q01959 whole entry, looked up): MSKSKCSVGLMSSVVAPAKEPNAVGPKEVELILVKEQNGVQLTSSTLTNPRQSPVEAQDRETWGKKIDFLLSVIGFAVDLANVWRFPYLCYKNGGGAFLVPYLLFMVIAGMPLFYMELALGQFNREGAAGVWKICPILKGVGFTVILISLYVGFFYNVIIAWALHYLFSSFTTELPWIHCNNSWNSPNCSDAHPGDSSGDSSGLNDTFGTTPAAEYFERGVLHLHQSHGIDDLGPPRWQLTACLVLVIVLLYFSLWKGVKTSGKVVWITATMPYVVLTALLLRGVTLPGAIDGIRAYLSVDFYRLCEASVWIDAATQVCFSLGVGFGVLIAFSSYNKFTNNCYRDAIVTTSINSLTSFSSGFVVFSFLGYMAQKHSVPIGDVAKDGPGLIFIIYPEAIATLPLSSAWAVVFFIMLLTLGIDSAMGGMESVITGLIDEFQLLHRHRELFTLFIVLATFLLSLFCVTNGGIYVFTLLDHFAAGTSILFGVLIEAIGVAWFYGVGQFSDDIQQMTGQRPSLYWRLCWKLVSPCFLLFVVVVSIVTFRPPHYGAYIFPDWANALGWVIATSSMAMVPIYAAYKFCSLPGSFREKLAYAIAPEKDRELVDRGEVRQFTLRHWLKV
ROCK2 blocker: inhibitors of human Rho kinase 2. O75116. purified ROCK2, Kinase-Glo ATP depletion luminescence. AID 604. inhibition, % at 6 µM. 60,000 tested, 0.35% active;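 active means inhibition above the screen-wide mean inhibition plus 3 SD, cut at about 18% in these data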
D1 PAM confirm: confirmation of human D1 dopamine receptor allosteric modulators | HEK293 D1 CRE-luciferase, dopamine EC30 potentiation; hits give high values | luminescence at 10 µM | 2,200 tested, 88% active | shares compounds with D1 mod;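 active means luminescence in either of two replicates above the same-plate mean plus 3 SD of the low-dose dopamine control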
D1 no dopamine: secondary test of D1 modulators: activity without dopamine; shares compounds with D1 mod; HEK293 D1 CRE-luciferase, luminescence, no dopamine; hits give high values; luminescence at 10 µM; 1,900 tested, 0.8% active; AID 646; in the data active means luminescence above about 3900
Isoprot counter: counter-screen for D1 modulators: isoproterenol response in HEK293 cells | shares compounds with D1 mod | HEK293 D1 CRE-luciferase, isoproterenol EC30 counter-screen | calls only at 10 µM | 2,200 tested, 63% active;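 active means luminescence in either replicate above plate mean of wells with a partly effective reference agonist dose plus 3 SD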;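 further: isoproterenol raises cAMP through native beta-adrenoceptor Gs so signal bypasses D1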
Numbers stand for hits; 0 = inactive; - = no result shown; + = active, no number. Many of the other results were omitted from the sample, so hits are more common in it than they were.

SMILES | PKA inh | D1 mod | hDAT+cocaine | ROCK2 blocker | D1 PAM confirm | D1 no dopamine | Isoprot counter
CC(=O)Oc1ccc(-c2cc3c(OC(C)=O)cc(OC(C)=O)cc3oc2=O)cc1 | - | - | 0 | - | - | - | -
Cc1ccc(N2CC(c3nc4ccccc4[nH]3)CC2=O)c(C)c1 (stereo not given) | 0 | 11 | 0 | 0 | 0 | 0 | 0
Cc1nc(N2CCOCC2)c(C#N)c2c1COC(C)(C)C2 | 0 | - | 0 | 0 | - | - | -
O=C1C=C(c2ccccc2)OC2(CCCC2)O1 | 0 | 0 | 0 | 0 | - | - | -
CC(C)Nc1nc(NC(C)C)nc(N(C)C(N)=O)n1 | 0 | 7.7 | 0 | 0 | 17056 | 0 | +
CCOC(=O)Nc1sc(C(=O)N(CC)CC)c(C)c1C(=O)OCC | 0 | 5.08 | 0 | 0 | 14176 | 0 | 0
Cn1c(=O)[nH]c(=O)c2c1nc(Br)n2CCCSc1nc2ccccc2o1 | 0 | 6.7 | 0 | 0 | 10016 | 0 | +
CCOC(=O)C1CCN(Cc2cnc(Oc3ccc(C(C)(C)C)cc3)s2)CC1 | - | - | 0 | - | - | - | -
O=C(Nc1ccc(N2CCN(C(=O)c3ccco3)CC2)c(Cl)c1)c1c(F)c(F)c(F)c(F)c1F | 0 | 0 | 0 | 0 | - | - | -
C#CCSc1nnc(C)c(C)n1 | - | - | 0 | - | - | - | -
O=[N+]([O-])c1ccc(O)c(-c2nc(-c3ccccc3)c(-c3cccs3)[nH]2)c1 | - | - | 0 | - | - | - | -
N#Cc1ccccc1Cn1c(=O)n(Cc2ccc(C(=O)NCc3ccco3)cc2)c(=O)c2ccccc21 | 0 | 4.4 | 0 | 0 | 18988 | 0 | +
N#CCCn1nnc2ccccc21 | 0 | 0 | 0 | 0 | - | - | -
C/C=C(\C)C(=O)Nc1cccc(C2=NOC3(C2)C[C@H](C(N)=O)N(C(=O)C(c2ccccc2)c2ccccc2)C3)c1 (stereo not given in full) | - | - | 0 | - | - | - | -
O=c1cc(-c2ccccc2Cl)c2c([nH]1)CCC2 | 0 | 0 | 0 | 0 | - | - | -
O=c1oc(-c2ccc(Br)o2)nc2ccccc12 | - | - | 0 | - | - | - | -
CC(=O)c1ccc(N2CCN(C(=O)COc3ccccc3F)CC2)c(F)c1 | - | - | 0 | - | - | - | -
N[C@@H](CO)c1nnc([C@H](CCC(=O)O)NC(=O)C2CCNCC2)o1 | - | - | 0 | - | - | - | -
N=c1sc2ccccc2n1-c1ccccc1 | 0 | 21 | 0 | - | 9268 | 0 | +
CCNc1nc(SCC(=O)OC)nc(N2CCOCC2)n1 | 0 | 6.4 | 0 | - | 18868 | 0 | +
C=C1CCN([C@H](C(=O)OCc2cccc(C)c2)C(C)C)S(=O)(=O)c2ccccc21 | - | - | 0 | - | - | - | -
Cc1cc(C)c(S(=O)(=O)N2CCCCC2)c(C)c1N(C)S(=O)(=O)c1ccccc1 | - | - | 0 | - | - | - | -
Fc1cccc(Cl)c1-c1nnc2ccc(N3CCOCC3)nn12 | 0 | 16 | 0 | 0 | 10924 | 0 | +
CC(=O)C1=C(C)N(Cc2ccccc2)C(=O)N[C@H]1c1ccco1 | - | - | 0 | - | - | - | -
Cc1nn2c(-c3ccncc3)nnc2c2ccccc12 | 0 | 2.7 | 0 | 0 | 6068 | 0 | +
SMILES | PKA inh | D1 mod | hDAT+cocaine | ROCK2 blocker | D1 PAM confirm | D1 no dopamine | Isoprot counter
c1ccc(Oc2nc(NCc3ccco3)nc(NCc3ccco3)n2)cc1 | 0 | 5.2 | 0 | 0 | 11736 | 0 | +
Cc1nc(-c2ccc(S(=O)(=O)N3CCCCCC3)cc2)cs1 | 0 | 2.7 | 0 | 0 | 8332 | 0 | 0
COc1ccc(CN(C(=O)c2ccco2)c2ccc(C)cc2)cc1OC | 0 | 10 | 0 | 0 | 22164 | 0 | +
CCOC(=O)c1[nH]c2ccc(OC)cc2c1NC(=O)c1nonc1C | 0 | 8.7 | 0 | 0 | 12456 | - | +
CCOCCCNC(=O)CN(Cc1ccc(Cl)cc1)S(C)(=O)=O | 0 | 0 | 0 | 0 | - | - | -
O=C(Cc1ccccc1)NC(NCCc1ccccc1)C(Cl)(Cl)Cl (stereo not given) | - | - | 0 | - | - | - | -
Cc1ccc(S(=O)(=O)N(C)c2ccc(C(=O)N3CCN(Cc4ccc5c(c4)OCO5)CC3)cc2)cc1 | - | - | 0 | - | - | - | -
CCc1nc(SCCO)c2oc3ccccc3c2n1 | 0 | 10 | 0 | 0 | 17028 | - | +
COc1cc(NC2c3ncccc3C(=O)N2Cc2ccco2)cc(OC)c1 (stereo not given) | 0 | 12.3 | 0 | 0 | 14836 | 0 | +
O=C1c2ccccc2C(=O)C1c1ccnc2ccccc12 | - | - | 0 | - | - | - | -
COc1ccc(-c2nnc(SCc3ccccc3F)o2)cc1OC | 0 | 12 | 0 | 0 | 22288 | 0 | +
COc1ccc(OC)c2[nH]c(=O)c(CCNC(=O)CC(C)C)cc12 | 0 | 0 | 0 | 0 | - | - | -
O=C(c1ccc(S(=O)(=O)Nc2ccc(F)cc2)cc1)N1CCN(C(=O)c2ccco2)CC1 | - | - | 0 | - | - | - | -
Cc1cc(C(=O)NCc2ccccc2Br)no1 | 0 | 0 | 0 | 0 | - | - | -
COc1ccccc1C1CC(=O)Nc2cc3c(cc21)OCCO3 (stereo not given) | 0 | 0 | 0 | 0 | - | - | -
CCNc1nc(SC(C)C(=O)OC)nc(N2CCOCC2)n1 (stereo not given) | 0 | 7 | 0 | - | 16348 | 0 | +
Cn1c(=O)[nH]c(=O)c2c1nc(Sc1ncccn1)n2CCCc1ccccc1 | 0 | 9.6 | 0 | - | 18924 | 0 | +
COc1ccc(-c2noc(CSc3nnc(CCc4ccccc4)n3-c3ccccc3)n2)cc1OC | 0 | 7.2 | 0 | 0 | 10480 | 0 | +
COc1ccc(-c2nc(CCNC(=O)c3ccco3)cs2)cc1OC | 0 | 24 | 0 | 0 | 24816 | 0 | +
CCn1nccc1C(=O)Nc1cc(Cl)ccc1Cl | 0 | 2.3 | 0 | 0 | 7456 | 0 | +
CCOc1ccc(-c2nc(C#N)c(NCC3CCCO3)o2)cc1 (stereo not given) | - | - | 0 | - | - | - | -
CCOC(=O)N1CCN(c2nc(C)c3c(n2)CC(C)CC3=O)CC1 (stereo not given) | 0 | 0 | 0 | 0 | - | - | -
O=C(C1CC1)N1CCc2cc(S(=O)(=O)N(CCO)Cc3ccccc3)ccc21 | 0 | 4.2 | 0 | 0 | 15244 | 0 | +
N#CCCSc1ncnc2c1oc1ccccc12 | 0 | 5.4 | 0 | 0 | 14144 | 0 | +
COC(=O)CNC(=O)C(C)NC(=O)CNC(=O)OCc1ccccc1 (stereo not given) | - | - | 0 | - | - | - | -
SMILES | PKA inh | D1 mod | hDAT+cocaine | ROCK2 blocker | D1 PAM confirm | D1 no dopamine | Isoprot counter
CC(C1CC2CCC1C2)n1c(COc2ccccc2F)nnc1SCC(N)=O (stereo not given) | - | - | 0 | - | - | - | -
CC(C)(C)NC(=O)CN(C(=O)Cn1nnc(-c2ccccc2F)n1)c1cccc2c1CCCC2 | - | - | 0 | - | - | - | -
O=c1oc2ccccc2n1CCn1c2ccccc2c2nc3ccccc3nc21 | 0 | 0 | 0 | 0 | - | - | -
N#Cc1c(-c2ccccc2Cl)cc(C2CC2)nc1N | 0 | 14.8 | 0 | 0 | 20296 | 0 | +
O=C1NCCN1Cc1ccc(F)cc1 | - | - | 0 | - | - | - | -
Nc1c(S(=O)(=O)c2cccs2)c2nc3ccccc3nc2n1CC1CCCO1 (stereo not given) | 0 | 5.9 | 0 | 0 | 12068 | 0 | +
CC1(C)Cc2nc(N3CCOCC3)c(C#N)cc2CO1 | 0 | 2.8 | 0 | 0 | 9156 | - | 0
